Source: PubChem BioAssay (EPA / NIEHS)
Records with an inconclusive call do not appear. The source made the active and inactive calls. Rule for the calls, unless noted: active = hit-call score of the fitted dose curve at least 0.9, where 1 is the maximum; inconclusive = response in the unintended direction; inactive = score below 0.9.

Tests used:
[1] = ATG_TAL_CIS: Attagene CIS-FACTORIAL HepG2 Assay for human TAL Basal Promoter (AID 2282966; active = hit-call score of the fitted dose curve at least 0.9, where 1 is the maximum; inactive = score below 0.9;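 note: background control endpoint measuring basal TAL promoter reporter mRNA not a specific factor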); settings: HepG2 Attagene cis-factorial TAL promoter reporter; actives raise or lower the signal
Summary of the method: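 Basal-promoter background-control endpoint from a multiplexed HepG2 reporter panel. Cells were exposed 24 h, then reporter mRNA was read by RT-PCR/CE fluorescence and fitted in both directions relative to DMSO.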

[2] = ATG_TGFb_CIS: Attagene CIS-FACTORIAL HepG2 Assay for human Transforming Growth Factor (TGF) (AID 2282967; active = hit-call score of the fitted dose curve at least 0.9, where 1 is the maximum; inactive = score below 0.9); settings: HepG2 Attagene CIS TGFb reporter, mRNA transcription; actives raise or lower the signal
Summary of the method: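 Cells were dosed for 24 hours, after which total RNA was reverse-transcribed and reporter sequences amplified, labeled and sized by capillary electrophoresis. Activity was fitted in both directions against DMSO.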

[3] = ATG_VDRE_CIS: Attagene CIS-FACTORIAL HepG2 Assay for human Vitamin D Receptor Element (VDRE) (AID 2282968; active = hit-call score of the fitted dose curve at least 0.9, where 1 is the maximum; inactive = score below 0.9); settings: HepG2 VDRE cis-reporter transcription, actives raise or lower the signal
Summary of the method: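 Measures endogenous factor activity through cis-element-driven reporter transcripts in transiently transfected HepG2. Cells are treated 24 h; reporter mRNA is quantified by RT-PCR and capillary electrophoresis; fitting is bidirectional.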

[4] = biological target: Nuclear receptor subfamily 1 group I member 3 (Homo sapiens) (UniProt Q14994); experiment: ATG_CAR_TRANS: Attagene TRANS-FACTORIAL HepG2 Assay for human Constitutive Androstane Receptor (CAR) (AID 2282969); settings: HepG2 Attagene TRANS-FACTORIAL CAR reporter;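 note: activators raise reporter mRNA above DMSO so AC50 marks induction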
Sequence of Nuclear receptor subfamily 1 group I member 3 (Homo sapiens) (Q14994 whole entry, looked up, the tested form may be a part): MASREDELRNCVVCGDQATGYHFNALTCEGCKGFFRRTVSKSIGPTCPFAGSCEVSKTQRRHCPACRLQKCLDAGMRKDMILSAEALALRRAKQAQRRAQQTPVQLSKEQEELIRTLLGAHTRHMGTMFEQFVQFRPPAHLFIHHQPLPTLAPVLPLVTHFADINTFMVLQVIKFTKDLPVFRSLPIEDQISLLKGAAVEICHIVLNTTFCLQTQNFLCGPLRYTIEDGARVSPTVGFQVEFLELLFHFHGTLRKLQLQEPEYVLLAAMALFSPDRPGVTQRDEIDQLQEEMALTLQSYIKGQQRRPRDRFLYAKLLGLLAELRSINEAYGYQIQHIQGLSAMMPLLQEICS
Summary of the method: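 Signal is reporter mRNA induction relative to DMSO, measured 24 h after dosing by RT-PCR with fluorescent primer extension and capillary electrophoresis. Human HepG2 liver cells carried transiently transfected chimeric NR-Gal4/GAL4-UAS reporter constructs.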

[5] = biological target: X-box-binding protein 1 (Homo sapiens) (UniProt P17861); experiment: ATG_Xbp1_CIS: Attagene CIS-FACTORIAL HepG2 Assay for human X-box Binding Protein 1 (XBP1) (AID 2282972; active = hit-call score of the fitted dose curve at least 0.9, where 1 is the maximum; inactive = score below 0.9); settings: HepG2 XBP1 cis-element reporter, Attagene multiplex; actives raise or lower the signal
Sequence of X-box-binding protein 1 (Homo sapiens) (P17861 whole entry, looked up): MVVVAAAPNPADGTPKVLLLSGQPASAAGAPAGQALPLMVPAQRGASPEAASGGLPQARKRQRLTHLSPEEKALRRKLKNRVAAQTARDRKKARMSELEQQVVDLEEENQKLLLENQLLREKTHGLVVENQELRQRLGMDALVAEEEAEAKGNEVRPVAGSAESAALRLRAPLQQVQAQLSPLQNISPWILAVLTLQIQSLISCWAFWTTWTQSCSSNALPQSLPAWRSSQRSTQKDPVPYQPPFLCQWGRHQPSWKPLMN
Summary of the method: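 Multiplexed cis-reporter readout in transfected HepG2 liver cells. Exposure lasted 24 hours. Activity in either direction was fitted against DMSO as negative control and baseline.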

[6] = biological target: Oxysterols receptor LXR-beta (Homo sapiens) (UniProt P55055); experiment: ATG_LXRb_TRANS: Attagene TRANS-FACTORIAL HepG2 Assay for human Liver X Receptor beta (LXRb) (AID 2282981); settings: HepG2 Attagene TRANS GAL4-LXRb reporter, mRNA
Sequence of Oxysterols receptor LXR-beta (Homo sapiens) (P55055 whole entry, looked up, the tested form may be a part): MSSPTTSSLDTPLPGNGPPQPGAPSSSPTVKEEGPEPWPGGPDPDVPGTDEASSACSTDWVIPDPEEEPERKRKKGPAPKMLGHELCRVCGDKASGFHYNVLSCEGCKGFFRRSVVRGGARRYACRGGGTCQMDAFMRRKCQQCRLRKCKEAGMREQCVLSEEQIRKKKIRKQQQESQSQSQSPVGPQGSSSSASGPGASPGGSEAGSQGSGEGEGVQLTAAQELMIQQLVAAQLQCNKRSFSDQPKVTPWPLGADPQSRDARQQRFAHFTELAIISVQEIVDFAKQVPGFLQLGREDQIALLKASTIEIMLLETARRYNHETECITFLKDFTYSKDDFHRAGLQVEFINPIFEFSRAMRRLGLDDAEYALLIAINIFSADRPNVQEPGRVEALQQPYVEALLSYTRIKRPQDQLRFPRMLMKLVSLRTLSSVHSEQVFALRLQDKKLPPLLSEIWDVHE
Summary of the method: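 After 24 h of chemical treatment, transfected HepG2 cells yield total RNA; reporter cDNA is PCR-amplified, FAM-labelled, HpaI-cut and run on capillary electrophoresis. Signal reflects chimeric LXRb-Gal4 activity on GAL4-UAS reporters.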

[7] = ATG_M_06_TRANS: Attagene TRANS-FACTORIAL HepG2 Assay for M06 Transcription Factor (Internal Marker) (AID 2282983); settings: HepG2 Attagene TRANS M06 internal marker reporter
Summary of the method: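 mRNA levels of a reporter transcript, quantified as FAM fluorescence on capillary electrophoresis, served as readout. HepG2 cells expressing exogenous GAL4-chimera reporter constructs were exposed for 24 h. Gain of signal over DMSO was evaluated.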

[8] = biological target: Nuclear receptor subfamily 4 group A member 2 (Homo sapiens) (UniProt P43354); experiment: ATG_NURR1_TRANS: Attagene TRANS-FACTORIAL HepG2 Assay for human Nuclear Receptor Related Protein 1 (NURR1) (AID 2282985); settings: HepG2 Attagene TRANS reporter, mRNA readout
Sequence of Nuclear receptor subfamily 4 group A member 2 (Homo sapiens) (P43354 whole entry, looked up, the tested form may be a part): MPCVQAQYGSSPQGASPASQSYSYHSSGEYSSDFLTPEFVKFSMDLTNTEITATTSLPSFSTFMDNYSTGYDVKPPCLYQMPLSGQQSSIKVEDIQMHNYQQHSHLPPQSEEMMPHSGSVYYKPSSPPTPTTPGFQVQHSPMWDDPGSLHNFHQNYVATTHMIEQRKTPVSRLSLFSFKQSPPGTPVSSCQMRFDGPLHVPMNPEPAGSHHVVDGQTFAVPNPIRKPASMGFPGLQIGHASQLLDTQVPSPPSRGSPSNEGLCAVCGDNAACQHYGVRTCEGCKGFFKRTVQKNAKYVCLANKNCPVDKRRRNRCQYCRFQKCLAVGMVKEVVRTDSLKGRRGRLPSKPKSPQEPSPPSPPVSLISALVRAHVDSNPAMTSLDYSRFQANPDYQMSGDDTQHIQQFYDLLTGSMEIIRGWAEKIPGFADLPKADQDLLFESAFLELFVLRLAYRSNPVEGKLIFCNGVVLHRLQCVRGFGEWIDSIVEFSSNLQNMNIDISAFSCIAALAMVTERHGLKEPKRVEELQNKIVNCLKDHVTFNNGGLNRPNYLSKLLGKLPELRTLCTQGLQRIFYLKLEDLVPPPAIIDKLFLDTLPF
Summary of the method: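 Measures transcriptional activation by an exogenous NR-Gal4 chimera in transfected HepG2 liver cells. After 24 h, reporter RNA is reverse-transcribed, amplified and resolved by capillary electrophoresis; DMSO defines baseline.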

[9] = biological target: Transcriptional activator Myb (Homo sapiens) (UniProt P10242); experiment: ATG_Myb_CIS: Attagene CIS-FACTORIAL HepG2 Assay for human Myeloblastosis (Myb) Proto-Oncogene Transcription Factor (AID 2282986; active = hit-call score of the fitted dose curve at least 0.9, where 1 is the maximum; inactive = score below 0.9); settings: HepG2 Attagene CIS-FACTORIAL Myb reporter transcription; actives raise or lower the signal
Sequence of Transcriptional activator Myb (Homo sapiens) (P10242 whole entry, looked up): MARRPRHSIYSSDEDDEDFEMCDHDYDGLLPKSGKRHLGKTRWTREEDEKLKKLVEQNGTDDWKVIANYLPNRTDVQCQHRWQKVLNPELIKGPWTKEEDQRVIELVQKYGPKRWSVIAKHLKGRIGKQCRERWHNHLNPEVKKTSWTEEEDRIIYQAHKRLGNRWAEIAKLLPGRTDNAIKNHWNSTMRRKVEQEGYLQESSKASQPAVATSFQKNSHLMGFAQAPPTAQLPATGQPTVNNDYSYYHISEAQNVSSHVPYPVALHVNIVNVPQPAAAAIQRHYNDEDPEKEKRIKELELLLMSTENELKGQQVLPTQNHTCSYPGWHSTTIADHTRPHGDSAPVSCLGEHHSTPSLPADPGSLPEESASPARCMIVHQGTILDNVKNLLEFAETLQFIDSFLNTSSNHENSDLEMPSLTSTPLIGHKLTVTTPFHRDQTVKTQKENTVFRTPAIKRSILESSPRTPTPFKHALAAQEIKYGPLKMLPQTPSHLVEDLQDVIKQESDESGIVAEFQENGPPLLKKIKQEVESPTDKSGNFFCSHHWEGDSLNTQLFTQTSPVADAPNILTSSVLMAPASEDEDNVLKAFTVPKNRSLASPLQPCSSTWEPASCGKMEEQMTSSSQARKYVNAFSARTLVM
Summary of the method: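 Transiently transfected HepG2 cells, treated 24 h. Reporter mRNA quantified by RT-PCR/capillary electrophoresis; bidirectional fit relative to DMSO.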

[10] = biological target: Nuclear respiratory factor 1 (Homo sapiens) (UniProt Q16656); experiment: ATG_NRF1_CIS: Attagene CIS-FACTORIAL HepG2 Assay for human Nuclear Respiratory Factor 1 (NRF1) Orphan Gene (AID 2282987; active = hit-call score of the fitted dose curve at least 0.9, where 1 is the maximum; inactive = score below 0.9); settings: HepG2 NRF1 cis-element reporter, Attagene multiplex; actives raise or lower the signal
Sequence of Nuclear respiratory factor 1 (Homo sapiens) (Q16656 whole entry, looked up, the tested form may be a part): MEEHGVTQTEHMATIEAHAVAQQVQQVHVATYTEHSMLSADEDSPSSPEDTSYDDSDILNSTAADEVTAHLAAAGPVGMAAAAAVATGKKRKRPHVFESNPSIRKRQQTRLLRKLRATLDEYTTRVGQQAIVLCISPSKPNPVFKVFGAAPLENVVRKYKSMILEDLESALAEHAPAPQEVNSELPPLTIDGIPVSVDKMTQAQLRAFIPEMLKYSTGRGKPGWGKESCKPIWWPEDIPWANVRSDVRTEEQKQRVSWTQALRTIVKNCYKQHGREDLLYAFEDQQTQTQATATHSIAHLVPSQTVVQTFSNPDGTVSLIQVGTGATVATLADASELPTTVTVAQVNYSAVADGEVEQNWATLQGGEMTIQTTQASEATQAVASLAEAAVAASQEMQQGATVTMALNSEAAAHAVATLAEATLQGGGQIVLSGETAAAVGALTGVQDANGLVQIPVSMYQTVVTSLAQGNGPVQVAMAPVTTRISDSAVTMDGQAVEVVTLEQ
Summary of the method: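 Cells (HepG2, transient MRTU transfection) are exposed to compound for 24 h, then RNA isolated and reporter mRNA amplified and fluorescently labelled. Fragments are separated by capillary electrophoresis; signal change is fitted bidirectionally relative to DMSO.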

[11] = biological target: Estrogen receptor (Homo sapiens) (UniProt P03372); experiment: ATG_ERa_TRANS: Attagene TRANS-FACTORIAL HepG2 Assay for human Estrogen Receptor alpha (ERa) (AID 2282970); settings: HepG2 Attagene TRANS ERa GAL4 reporter, mRNA
Sequence of Estrogen receptor (Homo sapiens) (P03372 whole entry, looked up, the tested form may be a part): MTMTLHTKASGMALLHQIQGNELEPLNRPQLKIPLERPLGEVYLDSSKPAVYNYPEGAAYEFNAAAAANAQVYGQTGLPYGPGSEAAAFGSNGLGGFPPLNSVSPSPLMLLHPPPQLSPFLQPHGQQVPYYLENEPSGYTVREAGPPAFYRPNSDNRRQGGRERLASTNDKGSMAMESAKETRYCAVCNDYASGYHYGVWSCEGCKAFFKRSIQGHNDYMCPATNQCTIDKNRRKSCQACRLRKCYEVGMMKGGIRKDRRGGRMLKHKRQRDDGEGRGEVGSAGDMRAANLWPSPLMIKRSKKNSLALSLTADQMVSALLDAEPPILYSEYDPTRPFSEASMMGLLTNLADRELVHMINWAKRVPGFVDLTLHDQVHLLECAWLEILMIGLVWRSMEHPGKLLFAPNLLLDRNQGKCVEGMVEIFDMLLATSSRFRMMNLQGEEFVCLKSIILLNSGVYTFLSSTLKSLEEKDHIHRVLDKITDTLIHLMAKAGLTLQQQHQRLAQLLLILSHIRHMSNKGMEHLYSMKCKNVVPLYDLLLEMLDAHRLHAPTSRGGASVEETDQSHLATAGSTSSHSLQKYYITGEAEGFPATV
Summary of the method: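 Gal4-fusion ERa transactivation, measured as reporter transcript level in transiently transfected HepG2 cells. Exposure 24 h; RT-PCR plus capillary electrophoresis with fluorescence detection.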

[12] = ATG_GAL4_TRANS: Attagene TRANS-FACTORIAL HepG2 Assay for GAL4 (Internal Marker) (AID 2282976); settings: HepG2 Attagene TRANS GAL4 internal marker reporter
Summary of the method: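 Background-control readout: GAL4-UAS reporter transcript in transiently transfected HepG2 cells after 24 h compound exposure. Measured by RT-PCR, 6-FAM primer extension, HpaI digest and capillary electrophoresis; gain-of-signal fit versus DMSO.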

[13] = biological target: Oxysterols receptor LXR-alpha (Homo sapiens) (UniProt Q13133); experiment: ATG_LXRa_TRANS: Attagene TRANS-FACTORIAL HepG2 Assay for human Liver X Receptor alpha (LXRa) (AID 2282980); settings: HepG2 Attagene TRANS reporter, LXRa transactivation
Sequence of Oxysterols receptor LXR-alpha (Homo sapiens) (Q13133 whole entry, looked up, the tested form may be a part): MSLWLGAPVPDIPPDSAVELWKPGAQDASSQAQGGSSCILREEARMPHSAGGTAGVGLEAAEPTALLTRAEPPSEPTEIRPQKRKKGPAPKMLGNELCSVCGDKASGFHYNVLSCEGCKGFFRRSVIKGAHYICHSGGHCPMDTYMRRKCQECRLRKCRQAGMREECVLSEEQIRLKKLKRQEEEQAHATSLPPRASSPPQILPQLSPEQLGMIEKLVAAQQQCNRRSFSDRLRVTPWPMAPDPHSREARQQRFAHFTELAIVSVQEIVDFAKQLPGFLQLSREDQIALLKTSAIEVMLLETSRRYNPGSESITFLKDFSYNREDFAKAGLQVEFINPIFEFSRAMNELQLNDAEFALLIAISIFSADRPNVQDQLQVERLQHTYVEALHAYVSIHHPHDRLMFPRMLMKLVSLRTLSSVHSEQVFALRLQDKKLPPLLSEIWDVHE
Summary of the method: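 HepG2 cells transiently transfected with GAL4-UAS reporter units for chimeric NR-Gal4 proteins, exposed to chemicals for 24 h. Reporter mRNA quantified by RT-PCR and capillary electrophoresis; gain of signal fitted relative to DMSO.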

[14] = biological target: Hepatocyte nuclear factor 4-alpha (Homo sapiens) (UniProt P41235); experiment: ATG_HNF4a_TRANS: Attagene TRANS-FACTORIAL HepG2 Assay for human Hepatocyte Nuclear Factor 4 alpha (HNF4a) (AID 2282982); settings: HepG2 HNF4a transactivation reporter, mRNA readout
Sequence of Hepatocyte nuclear factor 4-alpha (Homo sapiens) (P41235 whole entry, looked up): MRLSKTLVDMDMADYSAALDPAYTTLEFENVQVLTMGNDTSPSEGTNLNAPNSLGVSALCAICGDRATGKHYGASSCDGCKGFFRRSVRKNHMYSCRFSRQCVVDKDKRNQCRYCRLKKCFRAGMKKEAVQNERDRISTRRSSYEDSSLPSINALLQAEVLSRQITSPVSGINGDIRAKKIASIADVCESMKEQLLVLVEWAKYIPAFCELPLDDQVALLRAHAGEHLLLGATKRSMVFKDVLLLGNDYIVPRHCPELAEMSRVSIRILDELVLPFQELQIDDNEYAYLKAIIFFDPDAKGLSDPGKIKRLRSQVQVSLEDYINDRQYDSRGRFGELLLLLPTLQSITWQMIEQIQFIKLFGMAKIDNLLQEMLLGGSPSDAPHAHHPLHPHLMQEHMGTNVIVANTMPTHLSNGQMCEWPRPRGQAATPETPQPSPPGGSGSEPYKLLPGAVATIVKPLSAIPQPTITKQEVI
Summary of the method: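 Multiplexed reporter assay: transfected HepG2, 24 h exposure, total RNA → oligo(dT) RT → PCR → 6-FAM extension → HpaI digest → CE fluorescence. DMSO = negative control.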

[15] = ATG_M_32_TRANS: Attagene TRANS-FACTORIAL HepG2 Assay for M32 Transcription Factor (Internal Marker) (AID 2282984); settings: HepG2 Attagene TRANS M32 internal marker reporter
Summary of the method: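 Cell-based TRANS-format assay in HepG2: exogenous chimeric GAL4 reporter units transiently expressed, compounds applied 24 h. Reporter mRNA detected by RT-PCR plus capillary electrophoresis; this readout is an internal background marker.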

[16] = biological target: Bile acid receptor (Homo sapiens) (UniProt Q96RI1); experiment: ATG_FXR_TRANS: Attagene TRANS-FACTORIAL HepG2 Assay for Farnesoid X Receptor (FXR) (AID 2282979); settings: HepG2 Attagene TRANS FXR-GAL4 reporter transcription;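 note: hits raise reporter mRNA above DMSO so AC50 marks FXR activation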
Sequence of Bile acid receptor (Homo sapiens) (Q96RI1 whole entry, looked up, the tested form may be a part): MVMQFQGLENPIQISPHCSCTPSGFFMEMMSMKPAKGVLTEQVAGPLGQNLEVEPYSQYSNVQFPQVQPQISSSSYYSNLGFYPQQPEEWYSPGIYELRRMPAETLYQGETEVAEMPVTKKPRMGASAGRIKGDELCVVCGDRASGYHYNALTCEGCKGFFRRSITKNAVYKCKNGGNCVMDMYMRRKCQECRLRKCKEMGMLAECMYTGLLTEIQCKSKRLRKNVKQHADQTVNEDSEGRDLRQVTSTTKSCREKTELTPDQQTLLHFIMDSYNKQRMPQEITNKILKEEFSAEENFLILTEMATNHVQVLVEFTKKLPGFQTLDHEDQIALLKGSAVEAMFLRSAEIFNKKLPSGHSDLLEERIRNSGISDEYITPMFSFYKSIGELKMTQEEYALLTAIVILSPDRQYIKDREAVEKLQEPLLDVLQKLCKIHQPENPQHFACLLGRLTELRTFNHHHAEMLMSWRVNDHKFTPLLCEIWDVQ
Summary of the method: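 HepG2 cells were transiently transfected with GAL4-UAS reporters driven by chimeric NR-Gal4 proteins and dosed for 24 h. Reporter mRNA was quantified by RT-PCR, fluorescent labelling, HpaI digestion and capillary electrophoresis, with gain of signal scored versus DMSO.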

[17] = biological target: Glucocorticoid receptor (Homo sapiens) (UniProt P04150); experiment: ATG_GR_TRANS: Attagene TRANS-FACTORIAL HepG2 Assay for human Glucocorticoid Receptor (GR) (AID 2282978); settings: HepG2 Attagene TRANS GR reporter, mRNA transcription;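 note: activators score as hits since higher reporter transcript over DMSO is fitted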
Summary of the method: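 Reporter transcript levels, detected by fluorescence after RT-PCR and capillary electrophoresis, served as the endpoint. HepG2 cells bearing transfected GAL4-UAS reporters responsive to NR-GAL4 chimeras were incubated with compound 24 h; DMSO defined baseline.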

[18] = biological target: Estrogen-related receptor gamma (Homo sapiens) (UniProt P62508); experiment: ATG_ERRg_TRANS: Attagene TRANS-FACTORIAL HepG2 Assay for human Estrogen-Related Receptor gamma (ERRg) (AID 2282977); settings: HepG2 Attagene TRANS reporter, ERRg transactivation;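 note: hits increase reporter signal over DMSO so potencies reflect activators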
Summary of the method: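 Readout: fluorescent reporter-mRNA fragments resolved by capillary electrophoresis after RT-PCR and HpaI cut. Cells: transiently transfected HepG2 carrying GAL4-UAS reporters driven by exogenous NR-Gal4 chimeras, dosed 24 h. Activity fitted upward relative to DMSO baseline.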

Compound: O=C(OCC1CCC2OC2C1)C1CCC2OC2C1 (stereo not drawn)
- outcome [1]: inactive
- outcome [2]: inactive
- outcome [3]: inactive
- outcome [4]: inactive
- outcome [5]: inactive
- outcome [6]: inactive
- outcome [7]: inactive
- outcome [8]: inactive
- outcome [9]: inactive
- outcome [10]: inactive

Compound: Cc1ccc2c(c1)C(=O)c1ccccc1C2=O
- outcome [1]: inactive
- outcome [2]: inactive
- outcome [3]: inactive
- outcome [4]: inactive
- AC50 [11]: 12.4 µM (active)
- outcome [5]: inactive
- outcome [12]: inactive
- outcome [13]: inactive
- outcome [6]: inactive
- outcome [14]: inactive
- outcome [7]: inactive
- outcome [15]: inactive
- outcome [8]: inactive
- outcome [9]: inactive
- outcome [10]: inactive

Compound: OC1OCCOC1O (stereo not drawn)
- outcome [1]: inactive
- outcome [2]: inactive
- outcome [3]: inactive
- outcome [4]: inactive
- outcome [11]: inactive
- outcome [5]: inactive
- outcome [12]: inactive
- outcome [7]: inactive
- outcome [15]: inactive
- outcome [9]: inactive
- outcome [10]: inactive

Compound: O=C1CCCCCN1SSN1CCCCCC1=O
- outcome [1]: inactive
- outcome [2]: inactive
- outcome [3]: inactive
- outcome [4]: inactive
- outcome [11]: inactive
- AC50 [5]: 187 µM (active)
- outcome [12]: inactive
- outcome [16]: inactive
- outcome [6]: inactive
- outcome [14]: inactive
- outcome [7]: inactive
- outcome [15]: inactive
- outcome [8]: inactive
- outcome [9]: inactive
- outcome [10]: inactive

Compound: CCc1ccc2c(c1)C(=O)c1ccccc1C2=O
- outcome [1]: inactive
- outcome [2]: inactive
- AC50 [3]: 11.6 µM (active)
- outcome [4]: inactive
- AC50 [11]: 4.61 µM (active)
- outcome [5]: inactive
- outcome [13]: inactive
- outcome [6]: inactive
- outcome [7]: inactive
- outcome [8]: inactive
- outcome [9]: inactive
- outcome [10]: inactive

Compound: Nc1nc2ccccc2[nH]1
- outcome [1]: inactive
- outcome [2]: inactive
- outcome [3]: inactive
- outcome [4]: inactive
- outcome [11]: inactive
- outcome [5]: inactive
- outcome [17]: inactive
- outcome [16]: inactive
- outcome [13]: inactive
- outcome [6]: inactive
- outcome [14]: inactive
- outcome [7]: inactive
- outcome [15]: inactive
- outcome [8]: inactive
- outcome [9]: inactive
- outcome [10]: inactive

Compound: O=S(=O)(Oc1ccc(Cl)cc1Cl)c1ccccc1
- outcome [1]: inactive
- AC50 [2]: 63.4 µM (active)
- AC50 [3]: 6.51 µM (active)
- outcome [4]: inactive
- AC50 [11]: 5.33 µM (active)
- outcome [5]: inactive
- outcome [7]: inactive
- AC50 [8]: 35.4 µM (active)
- outcome [9]: inactive
- outcome [10]: inactive

Compound: CCCCCCOc1cc(C)c(O)c(C)c1C
- outcome [1]: inactive
- outcome [2]: inactive
- AC50 [3]: 9.58 µM (active)
- outcome [4]: inactive
- outcome [11]: inactive
- outcome [5]: inactive
- outcome [18]: inactive
- outcome [7]: inactive
- outcome [8]: inactive
- outcome [9]: inactive
- outcome [10]: inactive

Compound: Nc1ccc(N=Nc2ccccc2)c(N)n1
- outcome [1]: inactive
- outcome [2]: inactive
- AC50 [3]: 68.9 µM (active)
- outcome [4]: inactive
- AC50 [11]: 27.8 µM (active)
- AC50 [5]: 70.3 µM (active)
- outcome [17]: inactive
- outcome [13]: inactive
- outcome [6]: inactive
- outcome [14]: inactive
- outcome [15]: inactive
- outcome [8]: inactive
- outcome [10]: inactive

Compound: CCOC(=O)CC
- outcome [1]: inactive
- outcome [2]: inactive
- outcome [3]: inactive
- outcome [4]: inactive
- outcome [11]: inactive
- outcome [5]: inactive
- outcome [16]: inactive
- outcome [6]: inactive
- outcome [7]: inactive
- outcome [15]: inactive
- outcome [8]: inactive
- outcome [10]: inactive

Compound: CC(C)=CCC/C(C)=C\C#N
- outcome [1]: inactive
- outcome [2]: inactive
- outcome [3]: inactive
- outcome [4]: inactive
- outcome [11]: inactive
- outcome [5]: inactive
- outcome [12]: inactive
- outcome [13]: inactive
- outcome [6]: inactive
- outcome [7]: inactive
- outcome [15]: inactive
- outcome [8]: inactive
- outcome [10]: inactive
